In PubChem BioAssay AID743361 (Molecular Libraries Program, Specialized Chemistry Center, …, 2014):
A number with no mark means an inactive call. Calls of active or inactive are those of the source. The rule behind the calls is not given here.

Experiment: Rhodamine 123 quenching counterscreen activity, dose response, counter-screen for mtPTP inhibitor project, biochemical, dry powder samples, uHTS hits, fluorescence (AID 743361)
Settings: Rhodamine 123 fluorescence quenching counterscreen, cell-free

SMILES	IC50
COc1ccc(Cl)cc1C(=O)Nc1cccc(CN2CCN(C(=O)OC(C)(C)C)CC2)c1	73.5 µM (active)
O=C(Nc1cc(Cl)ccc1Cl)c1cc(-c2cccc(O)c2)on1	38.7 µM (active)
COc1ccc(C(=O)CCN2CCCC(C)C2)cc1 (stereo unspecified)	> 100 µM
COc1ccccc1C(=O)Nc1ccc(C(=O)N2CCCCC2)cc1	> 100 µM
COc1ccc(Cl)cc1C(=O)Nc1ccc(CCN2CCCCC2)cc1	> 100 µM
CCN(C(=O)c1cc(Cl)ccc1OC)c1ccccc1	> 100 µM
O=C(Nc1ccccc1C(F)(F)F)c1cc(-c2ccccc2)on1	> 100 µM
COc1ccc(Cl)cc1C(=O)Nc1ccc(CCN2CCNCC2)cc1	> 100 µM
COc1ccc(/C=C/C(=O)Nc2cccc(Cl)c2)cc1O	> 100 µM
CN1CCN(c2ccc(NS(=O)(=O)c3cc(Cl)cc(Cl)c3)cc2)CC1	> 100 µM
O=S(=O)(Nc1ccc(CN2CCCCC2)cc1)c1ccc(F)c(Cl)c1	> 100 µM
COc1ccc(Cl)cc1S(=O)(=O)Nc1ccc(N2CCN(C)CC2)cc1	> 100 µM
COc1ccc(Cl)c(C(=O)Nc2ccc(CCN3CCCCC3)cc2)c1	> 100 µM
COc1ccc(Cl)c(C(=O)Nc2ccc(CN3CCOCC3)cc2)c1	> 100 µM
COc1ccc(Cl)c(C(=O)Nc2ccc(CCN3CCN(C)CC3)cc2)c1	> 100 µM
CN1CCN(Cc2ccc(NS(=O)(=O)c3cccc(Cl)c3)cc2)CC1	> 100 µM

SMILES	IC50
CN1CCN(c2ccc(NC(=O)c3cccc(OCc4ccccc4)c3)cc2)CC1	> 100 µM
CC1(C)CCN(CCCC(=O)c2ccc(Br)cc2)CC1	> 100 µM
COc1cccc(-c2cc(C(=O)Nc3cc(Cl)ccc3C)no2)c1	> 100 µM
CN1CCN(CCc2ccc(NS(=O)(=O)c3cc(Cl)cc(Cl)c3)cc2)CC1	> 100 µM
O=C(Nc1ccc(CN2CCCCC2)cc1)c1cc(OCc2ccccc2)ccc1Cl	76.2 µM (active)
C[C@@H]1CCC[C@H](C)N1CCCC(=O)c1ccc(Br)cc1	> 100 µM
CCN(CC)c1ccc(NC(=O)c2ccc(OC)c(Cl)c2)cc1	> 100 µM
O=C(Nc1cc(Cl)ccc1F)c1cc(-c2cccc(O)c2)on1	> 100 µM
COc1ccc(NC(=O)c2cc(-c3cccc(O)c3)on2)cc1Cl	> 100 µM
O=C(Nc1ccc(OCc2ccccc2)c(Cl)c1)c1cc(-c2cccc(O)c2)on1	> 100 µM
O=C(Nc1cccc(Cl)c1Cl)c1cc(-c2cccc(O)c2)on1	> 100 µM
Cc1cc(NC(=O)c2ccc(-n3cnnc3)cc2)no1	> 100 µM
COc1c(Cl)cccc1NC(=O)c1cc(-c2cccc(O)c2)on1	> 100 µM
O=S(=O)(Nc1ccc(CCN2CCCCC2)cc1)c1ccc(F)c(Cl)c1	> 100 µM
O=C(Nc1cccc(Cl)c1)c1cc(-c2ccccc2)on1	> 100 µM
